The values below come from PubChem BioAssay (Tox21).

Experiment [1] can be described thus: qHTS assay to identify small molecule antagonists of the estrogen receptor beta (ER-beta) signaling pathway - cell viability counter screen (AID 1259382). Also: nearly all actives have a fitted effect of over 55% in size. Also: potency is read from the fitted curve at half-maximal effect. In a few lines:
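Cytotoxicity was measured in the same wells by CellTiter-Glo luminescence after 30 min at room temperature. Cells were ER-beta-bla HEK293T in charcoal-stripped serum, given compound together with 1 nM E2 and incubated 16 h at 37C.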

Experiment [2] addresses Estrogen receptor (Homo sapiens) (UniProt P03372). Kind of experiment: qHTS assay to identify small molecule agonists of the estrogen receptor alpha (ER-alpha) signaling pathway in the presence of an antagonist (AID 1259383; calls by dose curve; also: top concentration of the series differs between compounds; nearly all actives have a fitted effect of over 15% in size). In a few lines:
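Agonist-mode confirmation run in the presence of 10.0nM (final) ICI-182,780 antagonist. The reporter was ERE-driven luciferase in VM7Luc4E2 cells, grown in charcoal-stripped serum. Cells were exposed to 15-concentration compound series for 22hr, then ONE-Glo luminescence was read.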
On the technique in general: Quantitative high-throughput screening tests each substance at several concentrations.

Experiment [3] can be described thus: qHTS assay to identify small molecule agonists or antagonists of the thyroid stimulating hormone receptor (TSHR) signaling pathway - wild type cell line counter screen (AID 1259384; calls by dose curve). In short, it runs like this:
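Wild-type Hek293 cells, 800/well, 18 h at 37C, then compound with Ro20-1724 for 30 min RT. cAMP by HTRF (cAMP-d2/anti-cAMP cryptate), 1 h RT, fluorescence read. 15 concentrations, triplicates.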

Experiment [4] has as its target Thyrotropin receptor (Homo sapiens) (UniProt P16473). The experiment in a line: qHTS assay to identify small molecule antagonists of the thyroid stimulating hormone receptor (TSHR) signaling pathway (AID 1259385; calls by dose curve; also: nearly all actives have a fitted effect of over 20% in size; also: potency is read from the fitted curve at half-maximal effect). In a few lines: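 TSHR-HEK293 cells (800/well) plated 18 h, then compounds with Ro20-1724 and TSH at 1.5 ng/mL final, 30 min at room temperature. cAMP quantified by HTRF (cAMP-d2/anti-cAMP-cryptate, 1 h); 15 concentrations in triplicate.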

The nature of experiment [5]: qHTS assay to identify small molecule agonists of the estrogen receptor alpha (ER-alpha) signaling pathway in the presence of an antagonist - cell viability counter screen (AID 1259386). Also: series mostly up to about 92 µM; nearly all actives have a fitted effect of over 30% in size. In a few lines:
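Compounds tested at 15 concentrations for 22 h at 37C alongside 10.0nM (final) ICI-182,780 antagonist, in VM7Luc4E2 cells grown in phenol red-free, charcoal-stripped medium. Viability read by CellTiter-Fluor fluorescence after 1 h reagent incubation.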

The target of experiment [6] is Progesterone receptor (Homo sapiens) (UniProt P06401). The experiment in a line: qHTS assay to identify small molecule antagonists of the progesterone receptor (PR) signaling pathway (AID 1346795; active = well fitted inhibition curve with a large enough effect in the signal ratio in the repeat runs, not every such curve was filed as active; the % refers to the signal ratio; also: potency is read from the fitted curve at half-maximal effect). In short, it runs like this: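 Antagonist mode: compounds tested against 1 nM (final) promegestone stimulation in HEK293T cells expressing PR-UAS-bla reporter, 16 hr at 37C, 5% CO2; beta-lactamase activity detected via B/G FRET substrate after 2 hr at room temperature.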

Experiment [7] in a line: qHTS assay to identify small molecule antagonists of the progesterone receptor (PR) signaling pathway - cell viability counter screen (AID 1346798). Also: nearly all actives have a fitted effect of over 50% in size. Also: potency is read from the fitted curve at half-maximal effect. In a few lines: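 Counter screen for cytotoxicity: viability of PR-UAS-bla HEK293T cells was measured with CellTiter-Glo luminescence following 16 hr compound exposure in the presence of R5020.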
The nature of experiment [8]: qHTS assay to identify small molecule agonists of the progesterone receptor (PR) signaling pathway - cell viability counter screen (AID 1346799; calls by dose curve; also: nearly all actives have a fitted effect of over 45% in size; also: potency is read from the fitted curve at half-maximal effect). In a few lines: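 Cells (PR-UAS-bla HEK293T) are plated at 3,000/well in 2% charcoal-stripped FBS medium, rested 6 hr, dosed and incubated 16 hr at 37C. CellTiter-Glo is then added and luminescence measured after 30 min at room temperature.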

Experiment [9] can be described thus: qHTS assay to identify small molecule antagonists of the TGF-beta/Smad signaling pathway - cell viability counter screen (AID 1346824). Also: nearly all actives have a fitted effect of over 50% in size. In short, it runs like this:
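SBE-bla HEK 293T cells, incubated overnight, then compound plus 0.25 ng/mL TGF-beta1 (stock added) for 5 hr at 37 C. Viability was read in the same wells by CellTiter-Glo luminescence after 30 min at room temperature.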

Experiment [10] is described as follows: qHTS assay to identify small molecule agonists of the TGF-beta/Smad signaling pathway - cell viability counter screen (AID 1346829). Also: top concentration of the series differs between compounds; nearly all actives have a fitted effect of over 45% in size. In short, it runs like this:
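In parallel with the Smad reporter read, viability of HEK 293T cells stably carrying SBE-bla is quantified by ATP luminescence following 5 hr compound treatment.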

A short description of experiment [11]: qHTS assay to identify small molecule agonists of the TGF-beta/Smad signaling pathway (AID 1346859; active = well fitted activation curve with a large enough effect in the signal ratio in the repeat runs, not every such curve was filed as active; the % refers to the signal ratio; also: series mostly up to about 77 µM). In short, it runs like this:
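Reporter line: HEK 293T with stably integrated SBE-controlled beta-lactamase. Compound exposure lasts 5 hr at 37 C and 5% CO2; substrate loading follows for 2 hr at room temperature, with emission read at 460 and 530 nm.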

Experiment [12] addresses Thyrotropin-releasing hormone receptor (Homo sapiens) (UniProt P34981). The experiment in a line: qHTS assay to identify small molecule antagonists of the thyrotropin-releasing hormone receptor (TRHR) signaling pathway (AID 1346877; active = well fitted inhibition curve with a large enough effect in the repeat runs, not every such curve was filed as active; also: potency is read from the fitted curve at half-maximal effect). In a few lines:
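Antagonist mode: after a 5 min room-temperature compound exposure, cells were stimulated with 1 nM (final) TRH. Dye-loaded TRHR-HEK293 cells were used, and calcium-dependent fluorescence was followed for 3 min, with 15-point titrations run in triplicate.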

For experiment [13] the target is unchanged. Kind of experiment: qHTS assay to identify small molecule agonists of the thyrotropin-releasing hormone receptor (TRHR) signaling pathway (AID 1346891; calls by dose curve; also: potency is read from the fitted curve at half-maximal effect;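 as to activation: HEK293 cells expressing TRHR with calcium dye readout; series mostly up to about 58 µM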). In a few lines: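 Cells: TRHR-Hek293, seeded and incubated 18 h. Dye loading: 2 h at 37 °C. Compound added from DMSO stock by pin tool. Read-out: kinetic calcium fluorescence over 3 min.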
Experiment [14] can be described thus: Human pregnane X receptor (PXR) small molecule agonists, qHTS cell viability counter screen (AID 1346977). Also: nearly all actives have a fitted effect of over 50% in size. Also: potency is read from the fitted curve at half-maximal effect. In a few lines: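 Cytotoxicity counter screen run in the same wells as the PXR luciferase assay, using PXR-Luc HepG2 cells in charcoal-stripped serum medium. Viability: CellTiter-Fluor fluorescence after 24hr compound treatment.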
Experiment [15] is described as follows: qHTS assay to identify small molecule agonists of the estrogen receptor beta (ER-beta) signaling pathway - cell viability counter screen (AID 1259380). Also: nearly all actives have a fitted effect of over 30% in size. Also: potency is read from the fitted curve at half-maximal effect. In short, it runs like this: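 Cell viability counter screen: CellTiter-Glo luminescence (30 min, room temperature) measured in the same wells as the beta-lactamase readout, after 16 hr compound exposure at 37C of ER-beta-bla HEK293T cells in 2% charcoal-stripped FBS medium.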

The target of experiment [16] is Androgen receptor (Homo sapiens) (UniProt P10275). The experiment in a line: qHTS assay to identify small molecule agonists of the androgen receptor (AR) signaling pathway in the presence of an antagonist (AID 1259381; calls by dose curve; also: nearly all actives have a fitted effect of over 15% in size). In short, it runs like this:
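Agonist-mode confirmation run against 3.0 uM final nilutamide: compounds titrated at 15 concentrations onto MDA-kb2 MMTV-luciferase reporter cells. Luminescence measured with ONE-Glo following 16 hr incubation, 37C, 0% CO2.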

Experiment [17] has as its target Progesterone receptor (Homo sapiens) (UniProt P06401). Kind of experiment: qHTS assay to identify small molecule agonists of the progesterone receptor (PR) signaling pathway (AID 1346784; calls by dose curve; also: nearly all actives have a fitted effect of over 30% in size). In a few lines: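 Cells (PR-UAS-bla HEK 293T, GripTite) were plated in assay medium containing 2% charcoal-stripped FBS and incubated 6 hr. Test compounds in DMSO were added for 16 hr at 37C. FRET substrate was then loaded for 2 hr at room temperature before fluorescence reading.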

“And” between values parts separate entries of the source, which are not always exact repeats. Equal entries are not always repeated. Records with an inconclusive call do not appear. A structure can be active in one record and inactive in another. The source made the active and inactive calls. Unless noted, calls follow the shape of the dose curve; as a rule, active = well fitted curve in the direction sought with a large enough effect in the repeat runs; inconclusive = weak or mixed curves; inactive = no such curve, though single readings can be large; an effect the other way counts as inactive or inconclusive.

Estrogen receptor (Homo sapiens), sequence (P03372 whole entry, looked up): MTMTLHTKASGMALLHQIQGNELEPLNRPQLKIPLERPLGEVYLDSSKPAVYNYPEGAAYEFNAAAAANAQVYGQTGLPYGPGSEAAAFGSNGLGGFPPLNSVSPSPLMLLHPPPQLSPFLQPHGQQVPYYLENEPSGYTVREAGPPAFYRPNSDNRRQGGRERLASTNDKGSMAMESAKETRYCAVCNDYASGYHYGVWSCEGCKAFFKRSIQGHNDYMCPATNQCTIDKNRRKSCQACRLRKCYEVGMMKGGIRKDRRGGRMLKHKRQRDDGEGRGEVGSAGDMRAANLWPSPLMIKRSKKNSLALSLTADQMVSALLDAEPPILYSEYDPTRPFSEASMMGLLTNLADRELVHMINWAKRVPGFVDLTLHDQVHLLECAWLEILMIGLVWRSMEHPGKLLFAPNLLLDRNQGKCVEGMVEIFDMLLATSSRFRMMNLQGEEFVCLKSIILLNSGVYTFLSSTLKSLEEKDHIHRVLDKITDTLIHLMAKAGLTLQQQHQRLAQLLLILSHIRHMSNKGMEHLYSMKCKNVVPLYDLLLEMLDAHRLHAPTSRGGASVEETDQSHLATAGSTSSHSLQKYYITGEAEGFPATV
Progesterone receptor (Homo sapiens), sequence (P06401 whole entry, looked up): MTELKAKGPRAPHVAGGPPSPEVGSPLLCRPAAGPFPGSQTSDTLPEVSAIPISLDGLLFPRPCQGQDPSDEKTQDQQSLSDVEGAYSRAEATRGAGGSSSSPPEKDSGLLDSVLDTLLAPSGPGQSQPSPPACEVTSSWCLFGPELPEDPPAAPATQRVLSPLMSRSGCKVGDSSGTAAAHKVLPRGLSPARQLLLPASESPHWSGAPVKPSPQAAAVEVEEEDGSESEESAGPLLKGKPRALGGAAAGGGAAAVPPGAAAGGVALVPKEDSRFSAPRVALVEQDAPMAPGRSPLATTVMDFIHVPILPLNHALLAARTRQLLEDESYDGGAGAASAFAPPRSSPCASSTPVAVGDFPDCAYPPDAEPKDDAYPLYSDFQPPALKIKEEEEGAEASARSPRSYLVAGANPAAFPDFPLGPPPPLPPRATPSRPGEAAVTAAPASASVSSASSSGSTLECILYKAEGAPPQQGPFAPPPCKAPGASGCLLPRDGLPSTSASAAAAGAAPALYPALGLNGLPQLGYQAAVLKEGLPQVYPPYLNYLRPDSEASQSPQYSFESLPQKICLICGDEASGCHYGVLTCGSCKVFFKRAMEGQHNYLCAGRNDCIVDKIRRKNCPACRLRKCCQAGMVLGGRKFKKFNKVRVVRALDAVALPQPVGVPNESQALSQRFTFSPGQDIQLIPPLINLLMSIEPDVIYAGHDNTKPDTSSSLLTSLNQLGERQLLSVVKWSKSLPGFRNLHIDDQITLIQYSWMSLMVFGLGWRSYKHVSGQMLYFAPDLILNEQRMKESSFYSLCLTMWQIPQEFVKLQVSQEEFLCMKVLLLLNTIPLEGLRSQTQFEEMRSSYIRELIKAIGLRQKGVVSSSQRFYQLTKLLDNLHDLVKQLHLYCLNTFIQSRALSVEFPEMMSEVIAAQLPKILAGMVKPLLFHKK
Thyrotropin-releasing hormone receptor (Homo sapiens), sequence (P34981 whole entry, looked up): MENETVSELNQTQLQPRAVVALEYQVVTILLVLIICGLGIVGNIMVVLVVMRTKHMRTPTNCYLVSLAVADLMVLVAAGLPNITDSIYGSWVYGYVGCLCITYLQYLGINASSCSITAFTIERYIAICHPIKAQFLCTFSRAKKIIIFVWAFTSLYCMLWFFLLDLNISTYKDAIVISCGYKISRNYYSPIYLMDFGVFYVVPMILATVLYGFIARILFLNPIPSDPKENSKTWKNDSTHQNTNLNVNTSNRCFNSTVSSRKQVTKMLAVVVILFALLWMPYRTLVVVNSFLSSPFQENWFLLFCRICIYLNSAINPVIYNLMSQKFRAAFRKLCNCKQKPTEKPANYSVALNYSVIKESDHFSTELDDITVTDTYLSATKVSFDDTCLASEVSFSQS
Androgen receptor (Homo sapiens), sequence (P10275 whole entry, looked up): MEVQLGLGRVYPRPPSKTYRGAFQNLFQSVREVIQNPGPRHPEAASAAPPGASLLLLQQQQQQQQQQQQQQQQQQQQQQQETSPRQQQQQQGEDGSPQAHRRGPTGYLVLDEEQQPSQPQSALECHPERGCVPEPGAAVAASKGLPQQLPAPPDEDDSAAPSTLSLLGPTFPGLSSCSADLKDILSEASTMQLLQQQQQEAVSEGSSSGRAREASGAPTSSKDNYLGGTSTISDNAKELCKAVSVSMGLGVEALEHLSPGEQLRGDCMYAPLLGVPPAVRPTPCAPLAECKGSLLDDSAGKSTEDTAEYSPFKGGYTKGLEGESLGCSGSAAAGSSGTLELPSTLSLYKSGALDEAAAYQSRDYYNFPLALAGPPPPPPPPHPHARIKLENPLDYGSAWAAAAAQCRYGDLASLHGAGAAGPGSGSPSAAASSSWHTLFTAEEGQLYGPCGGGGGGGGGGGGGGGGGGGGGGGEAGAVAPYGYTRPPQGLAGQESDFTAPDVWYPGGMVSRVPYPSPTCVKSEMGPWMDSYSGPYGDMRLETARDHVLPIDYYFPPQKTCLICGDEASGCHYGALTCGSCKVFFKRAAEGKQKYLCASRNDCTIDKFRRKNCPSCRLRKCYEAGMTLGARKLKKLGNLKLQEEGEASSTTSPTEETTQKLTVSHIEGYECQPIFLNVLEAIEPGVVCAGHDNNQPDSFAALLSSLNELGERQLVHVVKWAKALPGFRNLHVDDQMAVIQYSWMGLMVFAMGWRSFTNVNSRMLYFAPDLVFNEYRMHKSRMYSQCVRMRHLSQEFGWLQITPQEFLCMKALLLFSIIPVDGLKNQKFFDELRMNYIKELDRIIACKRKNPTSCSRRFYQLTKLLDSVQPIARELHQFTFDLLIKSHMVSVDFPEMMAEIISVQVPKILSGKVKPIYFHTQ
Thyrotropin receptor (Homo sapiens), sequence (P16473 whole entry, looked up): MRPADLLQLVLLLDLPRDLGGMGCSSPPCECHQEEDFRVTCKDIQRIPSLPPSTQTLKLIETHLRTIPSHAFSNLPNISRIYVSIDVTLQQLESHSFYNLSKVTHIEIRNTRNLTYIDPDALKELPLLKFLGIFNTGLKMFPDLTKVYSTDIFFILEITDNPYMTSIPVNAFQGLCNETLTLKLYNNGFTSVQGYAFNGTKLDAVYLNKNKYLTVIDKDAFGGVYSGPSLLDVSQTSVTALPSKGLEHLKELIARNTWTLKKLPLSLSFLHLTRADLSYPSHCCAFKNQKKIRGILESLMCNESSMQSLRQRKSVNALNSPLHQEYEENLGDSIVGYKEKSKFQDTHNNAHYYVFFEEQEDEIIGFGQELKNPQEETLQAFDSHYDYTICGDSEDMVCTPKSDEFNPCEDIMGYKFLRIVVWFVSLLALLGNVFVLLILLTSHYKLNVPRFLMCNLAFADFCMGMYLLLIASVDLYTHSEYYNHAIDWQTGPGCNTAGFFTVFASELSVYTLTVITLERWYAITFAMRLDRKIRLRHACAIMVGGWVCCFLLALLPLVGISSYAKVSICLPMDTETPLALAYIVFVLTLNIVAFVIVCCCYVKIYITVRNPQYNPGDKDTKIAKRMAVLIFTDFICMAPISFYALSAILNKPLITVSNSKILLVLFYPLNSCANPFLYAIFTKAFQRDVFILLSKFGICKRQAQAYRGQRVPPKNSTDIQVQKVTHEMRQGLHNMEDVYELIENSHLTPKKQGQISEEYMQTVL

With `Cc1cc(C)c(C=O)c(C)c1`, the Potency entry in [1], in experiment [2], in experiment [4], in experiment [5], in experiment [6] and in experiment [7] was “inactive” throughout. Moreover, the Potency entry in experiment [8], in [9], in [10], in experiment [11], in experiment [12] and in experiment [13] was “inactive” in each case. Further, the Potency result in experiment [14] is “inactive”. Further, the result in experiment [3] was inactive.

As to `CCCCCCCOC(=O)c1ccccc1C(=O)OCCCCCCC`, the Potency result in experiment [15], in experiment [16], in [1], in experiment [2], in experiment [4] and in experiment [5] was “inactive” throughout. In addition, the Potency result in experiment [6], in experiment [7], in experiment [8], in experiment [9], in experiment [11] and in experiment [12] was “inactive” each time. For the same molecule, the Potency entry in experiment [13] and in experiment [14] was “inactive” in each case. In addition, the call in experiment [3] and in experiment [17] was inactive.

As for `N#CSCSc1nc2ccccc2s1`, the figures for the Potency in experiment [15] and in experiment [14] were 8.63 µM (active) and 19.3 µM (active), respectively. Besides, the Potency entry in experiment [16], in [2], in [5], in experiment [8], in experiment [11] and in experiment [13] was “inactive” each time. Moreover, in experiment [3], the result was inactive.

As to `OCCN1CN(CCO)CN(CCO)C1`, the Potency entry in [15], in [16], in [1], in experiment [2], in [4] and in [5] was “inactive” in each case. Also, the Potency entry in experiment [6], in [7], in experiment [8], in experiment [9], in [10] and in [11] was “inactive” in each case. In addition, the Potency result in [12], in experiment [13] and in experiment [14] was “inactive” in each case. The result in [3] was inactive.

On to `CCCCCCCC/C=C\CCCCCCCC(=O)N(C)CC(=O)O`, for which the Potency in experiment [15] is 54.5 µM (active); in [1], 61.1 µM (active); in experiment [6], 24.3 µM (active); in experiment [7] it was 68.6 µM (active); in experiment [8] it was 68.6 µM (active). Besides, the Potency result in experiment [2], in experiment [4], in experiment [5], in experiment [9], in experiment [10] and in experiment [11] was “inactive” throughout. The Potency result in experiment [12], in [13] and in experiment [14] was “inactive” throughout. Further, the outcome in experiment [3] was inactive.

As for `C[n+]1c2cc(N)ccc2cc2ccc(N)cc21` (tested in a mixture with another compound), the Potency in experiment [15] is 11.9 µM (active); in experiment [13] it was 7.56 µM (active). The Potency result in [16], in experiment [9], in experiment [10] and in experiment [12] was “inactive” each time.

Regarding `CNCC[C@H](Oc1cccc2ccccc12)c1cccs1`, the Potency in experiment [15] is 16.8 µM (active); in experiment [1], 13.3 µM (active); in experiment [7] it was 23.7 µM (active); in experiment [8], 21.1 µM (active); in experiment [14], 29.8 µM (active). The molecule was called inactive in experiment [3] and in [17]. Besides, the Potency result in experiment [4], in experiment [9], in [10], in experiment [11], in experiment [12] and in [13] was “inactive” each time.

As to `CCCCCCCCCCOCC(O)CN` (stereo not drawn), the Potency in experiment [15] is 26.6 µM (active); in experiment [1], 26.6 µM (active); in experiment [8], 29.8 µM (active); in [14], 26.6 µM (active). Further, the Potency entry in experiment [16], in experiment [2], in experiment [4], in experiment [5], in experiment [11] and in experiment [12] was “inactive” in each case. Besides, the Potency result in experiment [13] is “inactive”. Besides, the molecule was classed as inactive in experiment [3].

In the case of `O=C(O)Cc1ccc(OCCNC[C@H](O)c2ccccc2)cc1`, the Potency entry in experiment [15], in experiment [16], in experiment [1], in experiment [2], in experiment [4] and in [5] was “inactive” in each case. Moreover, the Potency entry in experiment [9], in experiment [10], in experiment [11] and in [14] was “inactive” throughout. In addition, the result in experiment [3] and in experiment [17] was inactive.

On to `CN(C)CCCN1c2ccccc2CCc2ccccc21`, for which the Potency was 27.3 µM (active) and 23.7 µM (active) in [1]; 21.7 µM (active) and inactive in experiment [8]; 30.6 µM (active) and 23.7 µM (active) in [14]. Also, the Potency entry in experiment [10], in experiment [12] and in [13] was “inactive” throughout.

On to `CC(CN(C)C)CN1c2ccccc2CCc2ccccc21` (stereo not drawn), for which the Potency in experiment [15] was 26.6 µM (active); in experiment [1], 23.7 µM (active); in experiment [4], 29.8 µM (active); in [7] it was 21.1 µM (active); in [8], 16.8 µM (active); in experiment [14] it was 26.6 µM (active). Besides, the Potency result in experiment [2], in experiment [5], in experiment [9] and in experiment [10] was “inactive” throughout. The call in experiment [3] and in experiment [17] was inactive.

For `Nc1ccc2cc3ccc(N)cc3nc2c1`, the Potency in experiment [15] was 2.37 µM (active); in experiment [12], 33.8 µM (active); in experiment [13], 15.5 µM (active) and 13.5 µM (active). Further, the Potency result in [16], in experiment [1] and in experiment [10] was “inactive” in each case. For the same molecule, the call in experiment [17] was inactive.
